# Compound activity from PubChem BioAssay.
# ERK AVP inh – vasopressin-driven ERK pathway inhibition; HEK293-V1b, vasopressin-stimulated pERK AlphaScreen; Potency, µM (titrated, usually from 57.5 µM), without a hit: top-dose activity, negative = inhibition, actives largely listed as inhibitors; 72,000 tested, 0.99% active; AID 995; further: nearly all actives have a fitted effect of over 55% in size
#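 HEK293 cells stably expressing V1b receptor, seeded overnight in 1% FBS, were treated with compounds for 30 min at 37C, then stimulated 5 min with 25 nM vasopressin; phospho-ERK read by AlphaScreen SureFire after lysis.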
# Tau filament bind – binds recombinant human tau filaments; P10636; recombinant tau filaments, thioflavin S fluorescence, 15 h; filaments grown with octadecylsulfate alongside compound; Potency, µM (titrated, usually from 57.1 µM), for inactives: at the highest dose activity change, negative = inhibition; 71,000 tested, 2% active;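 further: actives lower thioflavin S fluorescence by blocking filaments or displacing dye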
#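 Assay mix: 1 uM His-tagged tau, 30 uM sodium octadecylsulfate, thioflavine S dye in HEPES/NaCl/DTT buffer. Compound is added prior to the inducer. Fluorescence after 15 h at 37 C.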
# Bst PK mod – modulators of Bacillus stearothermophilus pyruvate kinase | purified pyruvate kinase, luminescence ATP production; ribose 5-phosphate activator present at AC10 | Potency, µM | 51,000 tested, 1.2% active | AID 361; in the data active means potency below about 11 µM; inconclusive means mostly about 12 µM to 25 µM;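 the screen sought inhibitors and activators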;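 further: scaled between full activation by ribose 5 phosphate and full inhibition by luteolin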
# Luciferase inh – firefly luciferase inhibition. P08659. purified firefly luciferase, luminescence, 8 min. Potency, µM (top dose mostly 57.1 µM), inactives show at the top dose activity change, negative = inhibition, most hits filed as inhibitors. 72,000 tested, 2.2% active. AID 411; further: nearly all actives have a fitted effect of over 40% in size
# Target sequence (P08659 whole entry, looked up): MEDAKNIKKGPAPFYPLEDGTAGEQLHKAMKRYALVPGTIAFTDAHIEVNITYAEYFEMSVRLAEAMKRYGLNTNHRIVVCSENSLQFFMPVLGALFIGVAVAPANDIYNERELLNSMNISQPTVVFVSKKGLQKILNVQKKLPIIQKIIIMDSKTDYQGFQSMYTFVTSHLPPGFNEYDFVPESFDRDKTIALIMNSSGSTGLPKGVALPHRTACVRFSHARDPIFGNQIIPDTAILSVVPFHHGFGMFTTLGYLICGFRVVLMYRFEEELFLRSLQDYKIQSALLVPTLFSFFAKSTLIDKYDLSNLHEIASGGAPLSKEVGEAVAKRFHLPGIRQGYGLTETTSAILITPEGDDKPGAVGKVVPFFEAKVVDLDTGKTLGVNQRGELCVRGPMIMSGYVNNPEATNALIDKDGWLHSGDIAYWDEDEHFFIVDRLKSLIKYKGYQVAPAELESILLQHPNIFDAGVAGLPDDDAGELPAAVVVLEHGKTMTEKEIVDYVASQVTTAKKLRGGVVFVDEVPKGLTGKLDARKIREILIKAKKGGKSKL
#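 Firefly luciferase (PKLight detection mix) with 10 uM ATP in pH 7.2 imidazole buffer (KCl, MgCl2, Tween 20, BSA). Compounds tested across a concentration series (qHTS). Luminescence read after 8 min at ambient temperature.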
# Hsp90 Hop PPI – changes Hsp90-Hop TPR2A binding signal, up or down | AlphaScreen TPR2A-His6 binding biotin-Hsp90 C-terminal peptide | Potency, µM (highest dose often 57 µM), for inactives: at the highest dose activity change, negative = inhibition | 71,000 tested, 0.44% active; active means well fitted curve in either direction with a large enough effect; inconclusive means small, poorly fitted or top-dose-only effect, or another doubt
# 15-hLO inh – 15-hLO (ALOX15) enzyme inhibition. P16050. AID 887. purified 15hLO-1, xylenol orange hydroperoxide absorbance. 74,000 tested, 1.4% active. Potency, µM (series often up to 57.1 µM), without a hit: top-dose activity change, negative = inhibition, usual class: inhibitors; further: nearly all actives have a fitted effect of over 55% in size
#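 Readout: Fe(III)-xylenol orange absorbance, 573-to-405 nm ratio as reaction progress. Enzyme 40 nM purified human 15hLO-1, substrate 50 uM arachidonic acid, 6 min RT after 15 min compound preincubation; Hepes pH 7.5 buffer with Triton X-100.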
# Starred values were filed as active, the others as inactive; i = inactive; ? = inconclusive; · = not tested or not shown; [ ] = remark or other dose. An excerpt weighted towards active compounds, which were near 6.1% of everything screened. Unless noted, the call rests on the fitted dose curve; in most records, active means well fitted curve in the direction sought with a large enough effect; inconclusive means small, poorly fitted or top-dose-only effect, or another doubt; inactive means no such curve, though single readings can be large; an effect the other way counts as inactive or inconclusive. Unless noted, on the % scale 0 is the no-effect control and ±100 the full control effect; potency means the concentration at half of the fitted maximal effect.
SMILES,ERK AVP inh,Tau filament bind,Bst PK mod,Luciferase inh,Hsp90 Hop PPI,15-hLO inh
Cc1ccc(-c2cc3nc4c(c(=O)n3[nH]2)CCCC4)cc1,-3.8%,79.8%,·,3.98µM*,1.0%,-12.4%
Cn1cccc1C(=O)N1CCC2(CC1)CCN(c1ncccn1)CC2,?,6.6%,·,3.0%[11.4 µM],-3.9%,1.5%
COc1cccc(C(=O)Cn2c(=N)n(C)c3ccccc32)c1,-4.6%,-24.6%,2.48*,1.26µM*,-4.9%,2.6%
CC(=O)Nc1ccccc1-c1ccc(C)o1,-5.0%,3.0%,>57,-2.2%,-4.2%,3.3%
Cn1cnc([N+](=O)[O-])c1[Se]c1nc(N)nc2c1ncn2[C@@H]1O[C@@H](CO)[C@H](O)[C@@H]1O,2.6%[11.5 µM],6.5%[11.4 µM],·,2.7%[11.4 µM],0.4%[11 µM],17.0%[11.4 µM]
CC(=O)c1sc2nc(-c3cccs3)cc(C(F)(F)F)c2c1N,30.6%,127.1%,>57,4.7%,27.8%,-29.4%
O=C(c1cccs1)c1no[n+]([O-])c1C(=O)c1cccs1,5.01µM*,2.9%,>57,-3.3%,-2.0%,-2.1%
COc1ccc(O)c(C(=O)CC(=O)c2ccccc2)c1,22.4%,?,·,20µM*,-26.6%,-29.9%
COC(=O)[C@@H]1C[C@H]1[C@@H](NC(=O)c1cc(C)nn1C)c1ccccc1,-29.9%,-8.2%,·,·,-2.4%,·
CCOc1ccc(-c2cc(C(=O)N/N=C/c3ccc(O)c(OC)c3)[nH]n2)cc1,·,·,·,·,·,-28.2%
CC(C)(C)N=C1NC(=NC(C)(C)C)c2ccccc21,27.9%,2.51µM*,>57,1.3%,-0.5%,0.3%
COc1cccc(Cn2c(=O)c(-c3cccc(Cl)c3)nc3cncnc32)c1,-23.5%,20µM*,·,-0.1%[11.4 µM],-15.9%,?
O=S(=O)(O)c1ccc(N=Nc2ccccc2)cc1,10.5%[11.5 µM],2.8%[11.4 µM],·,1.9%[11.4 µM],-2.6%[11 µM],5.6%[11.4 µM]
COc1ccc2c(=O)c(-c3nc(C)cs3)coc2c1,·,·,4.15*,2µM*,·,·
CCOC(=O)c1cnc(-c2ccccc2)nc1N,-15.9%,-3.5%,i,20µM*,-0.4%,-1.1%
CC(=O)Nc1cccc(N(C)S(C)(=O)=O)c1,-8.3%,2.4%,>57,-0.9%,0.3%,5.6%
Cn1nnc(NC(=O)c2cccc(F)c2)n1,-11.6%,-3.5%,>57,-1.3%,-0.1%,9.8%
O=C(Oc1ccccc1)N1CCC[C@@]2(CCN(c3ncccn3)C2)C1,?,2.5%,·,0.7%[11.4 µM],-4.5%,0.9%
C=CC[C@@H]1C=C[C@@H](O/N=C\C[C@@H]2C=C[C@H](OC(C)=O)[C@H](COC(C)=O)O2)[C@@H](CO)O1,4.2%[11.5 µM],·,·,1.2%[11.4 µM],·,10.0%[11.4 µM]
COc1ncc2nc(-c3cn(C)c4ccccc34)c(=O)n(C[C@H]3CCCO3)c2n1,-29.9%,7.0%,·,1.1%[11.4 µM],0.0%,-12.4%
C/C(=C\c1ccccc1)CN1CCN(c2ccccc2)CC1,0.1%,-19.9%,·,-6.3%,10.0%,15.8µM*
COc1ccccc1N1CCN(c2nc(-c3ccccc3)cc(C(F)(F)F)n2)CC1,5.2%,8.1%,>57,0.0%,-1.9%,-1.4%
Nc1cc(C(=O)c2cccs2)ccc1Cl,-3.4%,15.8µM*,·,-4.5%,-18.2%,-24.2%
COc1ccccc1NS(=O)(=O)c1cccc2cccnc12,·,-20.4%,·,3.7%,2.1%,-0.2%
Cc1cc(C(=O)COC(=O)c2n[nH]c3ccccc23)c(C)n1C,?,41.7%,?,12.6µM*,-13.9%,-10.9%
SMILES,ERK AVP inh,Tau filament bind,Bst PK mod,Luciferase inh,Hsp90 Hop PPI,15-hLO inh
CCN(CC)S(=O)(=O)c1cc(C(=O)NC2CCCCC2)ccc1C,-3.2%,2.3%[11.4 µM],·,12.6µM*,-4.7%[11 µM],-2.0%[11.4 µM]
CCn1nc(C(=O)OCC(=O)c2ccc3c(c2)OCCO3)c2ccccc2c1=O,3.9%,-5.4%,?,12.6µM*,-4.0%,-8.5%
O=C(Oc1cccc2cccnc12)c1ccc(Br)o1,-4.2%,-6.6%,i,-0.8%,25.1µM*,25.0%
CCCC(=O)c1cc(O)c(O)cc1O,-2.4%,?,·,·,-6.8%,3.98µM*
Cc1[nH]n2c(=O)c3c(nc2c1-c1ccc(Cl)cc1)CCC3,1.1%,0.2%,>57,0.8%,-0.9%,12.1%
COC(=O)C1=C(C)NC(C)=C([N+](=O)[O-])[C@@H]1c1ccccc1C(F)(F)F,18.5%,31.6µM*,·,3.98µM*,-12.4%,-3.2%[25.6 µM]
Cc1nc2ccc(NC(=O)Cc3cccs3)cc2s1,-17.1%,-14.2%,·,25.1µM*,-6.5%,-14.7%
CC(C)Oc1ccc2c(=O)c3cc(C(=O)O)ccc3oc2c1,-9.6%,?,·,-7.3%,-5.1%,-5.4%[25.6 µM]
